# Measured values reported in the supplement of paper PMC10037445.
# The full ranking holds about 2,900 compounds; the median of “NF-kB SEAP reporter activity, fold change vs agonist alone” is about 0.99, and the highest 2% start at about 2.6. For the sample, the highest values were picked, then their nearest neighbours and some compounds at random.
# Assays:
# [1] = test system: RAW-Dual; assay: NF-kB SEAP reporter activity, fold change vs agonist alone; cytotoxicity flag (confluency mask): not cytotoxic; higher = enhanced NF-kB activity
# In short: (§1)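 RAW-Dual macrophages were seeded in DMEM at 50,000 cells/well in 384-well plates, given 50 nL of library stock by pin tool, and given a PRR agonist 1 h later. Plates were held at 37 °C, 5% CO2 for 20 hours, after which supernatant was read for IRF by QuantiLuc luminescence and for NF-κB by QuantiBlue absorbance at 620 nm. Reporter activity is expressed as fold change over wells that received agonist alone. A well was called cytotoxic when IncuCyte confluency fell below 70% of agonist controls in both mask sets.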
# [2] = test system: RAW-Dual; assay: NF-kB SEAP reporter activity, fold change vs agonist alone; higher = enhanced NF-kB activity; details: cytotoxicity flag (confluency mask): not cytotoxic
# In short: as §1
# [3] = agonist: ODN 1826 (TLR9) 0.5 ug/mL
# [4] = agonist: Pam2CSK4 (TLR2/6) 0.1 ug/mL
# [5] = agonist: Pam3CSK4 (TLR2/1) 0.1 ug/mL
# [6] = library stock concentration (final ~1000-fold dilution): 10 mM, agonist: Imiquimod (TLR7) […]
# [7] = library stock concentration (final ~1000-fold dilution): 10 mM, agonist: MPLA (TLR4) […]
smiles,measurement,setting,value
COC1=CC(c2cc3ccccc3[nH]2)=N/C1=C\c1[nH]c(C)cc1C.CS(=O)(=O)O (library stock concentration (final ~1000-fold dilution): 10 mM),NF-kB SEAP reporter activity,[1]; agonist: LPS (TLR4) 0.1 ug/mL,8.62
same,NF-kB SEAP reporter activity,[1]; [3],1.9
same,NF-kB SEAP reporter activity,[1]; [4],2.55
same,NF-kB SEAP reporter activity,[1]; [5],3.87
COC1=CC(c2cc3ccccc3[nH]2)=N/C1=C\c1[nH]c(C)cc1C.CS(=O)(=O)O,NF-kB SEAP reporter activity,[2]; [6],1.4
same,NF-kB SEAP reporter activity,[2]; [7],2.78
CCOC(=O)COc1ccc(/C=C2\SC(=S)NC2=O)cc1OC (library stock concentration (final ~1000-fold dilution): 10 mM),NF-kB SEAP reporter activity,[1]; agonist: LPS (TLR4) 0.1 ug/mL,1.04
same,NF-kB SEAP reporter activity,[1]; [3],0.889
same,NF-kB SEAP reporter activity,[1]; [4],0.889
same,NF-kB SEAP reporter activity,[1]; [5],1.1
CCOC(=O)COc1ccc(/C=C2\SC(=S)NC2=O)cc1OC,NF-kB SEAP reporter activity,[2]; [6],0.985
same,NF-kB SEAP reporter activity,[2]; [7],1.1
CCOC(=O)C1=CCCCC1S(=O)(=O)Nc1ccc(F)cc1Cl (stereo unspecified) (library stock concentration (final ~1000-fold dilution): .1 mM),NF-kB SEAP reporter activity,[1]; agonist: LPS (TLR4) 0.1 ug/mL,0.288
same,NF-kB SEAP reporter activity,[1]; [3],1.09
same,NF-kB SEAP reporter activity,[1]; [4],1.36
same,NF-kB SEAP reporter activity,[1]; [5],1.39
CCOC(=O)C1=CCCCC1S(=O)(=O)Nc1ccc(F)cc1Cl (stereo unspecified),NF-kB SEAP reporter activity,"[2]; library stock concentration (final ~1000-fold dilution): .1 mM, agonist: Imiquimod (TLR7) […]",1.2
same,NF-kB SEAP reporter activity,"[2]; library stock concentration (final ~1000-fold dilution): .1 mM, agonist: MPLA (TLR4) […]",0.252
N=C(N)c1ccc(OCCCCCOc2ccc(C(=N)N)cc2)cc1.O=S(=O)(O)CCO.O=S(=O)(O)CCO (library stock concentration (final ~1000-fold dilution): 10 mM),NF-kB SEAP reporter activity,[1]; agonist: LPS (TLR4) 0.1 ug/mL,3.88
same,NF-kB SEAP reporter activity,[1]; [3],1.22
same,NF-kB SEAP reporter activity,[1]; [4],0.758
same,NF-kB SEAP reporter activity,[1]; [5],1.06
CS(=O)(=O)O.CS(=O)(=O)O.N=C(N)Nc1ccc(C(=O)Oc2ccc3cc(C(=N)N)ccc3c2)cc1,NF-kB SEAP reporter activity,[2]; [6],1.01
same,NF-kB SEAP reporter activity,[2]; [7],1.02
N=C(N)c1ccc(OCCCCCOc2ccc(C(=N)N)cc2)cc1.O=S(=O)(O)CCO.O=S(=O)(O)CCO,NF-kB SEAP reporter activity,[2]; [6],1.39
same,NF-kB SEAP reporter activity,[2]; [7],1.89
NC(=O)c1ccc(OCCCN2CC3CCCC3C2)cc1 (stereo unspecified),NF-kB SEAP reporter activity,[2]; [6],0.844
same,NF-kB SEAP reporter activity,[2]; [7],1.05
NC(=O)c1ccc(OCCCN2CC3CCCC3C2)cc1 (stereo unspecified) (library stock concentration (final ~1000-fold dilution): 10 mM),NF-kB SEAP reporter activity,[1]; agonist: LPS (TLR4) 0.1 ug/mL,0.976
same,NF-kB SEAP reporter activity,[1]; [3],0.696
same,NF-kB SEAP reporter activity,[1]; [4],0.926
same,NF-kB SEAP reporter activity,[1]; [5],1.14
CS(=O)(=O)O.CS(=O)(=O)O.N=C(N)Nc1ccc(C(=O)Oc2ccc3cc(C(=N)N)ccc3c2)cc1 (library stock concentration (final ~1000-fold dilution): 10 mM),NF-kB SEAP reporter activity,[1]; agonist: LPS (TLR4) 0.1 ug/mL,1.08
same,NF-kB SEAP reporter activity,[1]; [3],1.05
same,NF-kB SEAP reporter activity,[1]; [4],1.02
same,NF-kB SEAP reporter activity,[1]; [5],0.924
COCCc1ccc(OCC(O)CNC(C)C)cc1.COCCc1ccc(OCC(O)CNC(C)C)cc1.O=C(O)CCC(=O)O (stereo unspecified) (library stock concentration (final ~1000-fold dilution): 10 mM),NF-kB SEAP reporter activity,[1]; agonist: LPS (TLR4) 0.1 ug/mL,1.32
same,NF-kB SEAP reporter activity,[1]; [3],0.801
same,NF-kB SEAP reporter activity,[1]; [4],0.839
same,NF-kB SEAP reporter activity,[1]; [5],0.868
COCCc1ccc(OCC(O)CNC(C)C)cc1.COCCc1ccc(OCC(O)CNC(C)C)cc1.O=C(O)CCC(=O)O (stereo unspecified),NF-kB SEAP reporter activity,[2]; [7],1.03
NC1(C(=O)NC(CCO)c2ccc(Cl)cc2)CCN(c2ncnc3[nH]ccc23)CC1 (stereo unspecified),NF-kB SEAP reporter activity,[2]; [6],0.829
same,NF-kB SEAP reporter activity,[2]; [7],0.793
NC1(C(=O)NC(CCO)c2ccc(Cl)cc2)CCN(c2ncnc3[nH]ccc23)CC1 (stereo unspecified) (library stock concentration (final ~1000-fold dilution): 10 mM),NF-kB SEAP reporter activity,[1]; agonist: LPS (TLR4) 0.1 ug/mL,0.9
same,NF-kB SEAP reporter activity,[1]; [3],1.06
same,NF-kB SEAP reporter activity,[1]; [4],0.974
same,NF-kB SEAP reporter activity,[1]; [5],0.723
O=C1N=C(O)CN1N=Cc1ccc(-c2ccc([N+](=O)[O-])cc2)o1 (library stock concentration (final ~1000-fold dilution): 10 mM),NF-kB SEAP reporter activity,[1]; agonist: LPS (TLR4) 0.1 ug/mL,1.06
same,NF-kB SEAP reporter activity,[1]; [3],0.843
same,NF-kB SEAP reporter activity,[1]; [4],0.877
same,NF-kB SEAP reporter activity,[1]; [5],0.756
